# Screening data: PubChem, several laboratories
# SKKanGAS inh: SKKanGAS growth inhibition; S. pyogenes SKKanGAS, kanamycin growth, BacTiter-Glo, 6 h; inhibition, % at 7.5 µM; 300,000 compounds, 1.3% hits; AID 1662;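 active means mean replicate score, as percent of positive control median, at least 50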;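 further: strain carries kanamycin resistance gene driven by streptokinase promoter and grows in 40 µg/ml kanamycin; loss of luminescence reflects streptokinase promoter inhibition or plain growth inhibition; 0% = median of DMSO wells and 100% = positive control at its reference dose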
# TIM10 inh: TIM10 yeast growth inhibition; inhibition, % at 10 µM; 330,000 compounds, 1.4% hits; AID 463195; S. cerevisiae TIM10 strain growth, BacTiter-Glo luminescence, 24 h;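 active means inhibition of 40% or more at the single tested concentration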;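 further: wild-type TIM10 isogenic control strain grown at permissive 25 °C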
# PfHsp90 set2: inhibits growth of yeast expressing Plasmodium falciparum Hsp90; AID 504621; inhibition, % at 9.4 µM; 310,000 compounds, 0.32% hits; S. cerevisiae expressing PfHsp90, BacTiter-Glo ATP, 48 h; yeast lacking PDR1 and PDR3 efflux regulators;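 active means every replicate shows inhibition above about 80%, whatever the replicate mean, limit read from the data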;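 further: 0% = DMSO neutral controls and 100% = 20 µM radicicol positive controls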
# tim23-1 inh: tim23-1 yeast growth inhibition. S. cerevisiae tim23-1 growth, BacTiter-Glo luminescence, 24 h. inhibition, % at 20 µM. 330,000 compounds, 1.3% hits;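 active means growth inhibition of the mutant yeast at or above 50%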;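 further: temperature-sensitive mutant grown at 25 °C; plate controls were DMSO-treated mutant yeast for no effect and medium wells lacking yeast for full effect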
# tim10-1 inh: inhibits growth of tim10-1 mutant yeast; S. cerevisiae tim10-1 ts strain growth, BacTiter-Glo, 24 h; inhibition, % at 20 µM; 330,000 compounds, 2.2% hits;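 active means inhibition of at least 40%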;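 further: mutant grown at 25 °C; 0% = DMSO wells with yeast and 100% = wells holding no yeast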
# NLRP3 yeast inh: blocks the NALP3 inflammasome reconstituted in yeast. 330,000 compounds, 0.39% hits. AID 2825. Yeast reconstituted NLRP3/ASC/caspase-1, beta-gal luminescence, 24 h. inhibition, % at 10 µM;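 active means inhibition of 50% or more; inactive means inhibition below 50%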;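 further: plate controls were induced DMSO wells for no effect and uninduced yeast grown without galactose for full effect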
# tim23-1 conf: confirmation of tim23-1 mutant yeast growth inhibitors | shares compounds with tim23-1 inh | AID 463218 | 4,400 compounds, 83% hits | inhibition, % at 20 µM | S. cerevisiae tim23-1 growth, BacTiter-Glo luminescence, 24 h;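 active means inhibition above about 39% in either of two replicate wells at 20 µM, limit read from the data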;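 further: temperature-sensitive tim23-1 mutant grown at 25 °C; 0% = DMSO wells with yeast and 100% = medium wells without yeast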
# * marks the source's active call; other numbers are inactive results; . = not tested or not shown. Hits are enriched below; roughly 4.6% of the tested compounds scored in any of these assays.
SMILES,SKKanGAS inh,TIM10 inh,PfHsp90 set2,tim23-1 inh,tim10-1 inh,NLRP3 yeast inh,tim23-1 conf
c1csc(CSc2nnc3sc4ccccc4n23)c1,-0.7,13.8,-35.0,53.7*,39.0,16.3,50.3*
O=C(NC(=S)Nc1cccc(O)c1)C1CCCCC1,.,35.2,.,50.8*,27.5,-9.6,42.4*
COC(=O)c1ccc(N2C(=O)Nc3ccccc3N2O)cc1,-0.9,-0.8,-6.5,6.4,8.5,4.0,.
N/C(CC(=O)Nc1ccc(F)cc1F)=N\OC(=O)c1cccs1,4.2,29.9,18.8,61.0*,33.7,-0.8,39.6*
CCN=c1scc(-c2ccc(F)cc2)n1/N=C/c1ccccn1,0.1,20.0,16.3,58.4*,-4.1,2.3,69.5*
CSc1nc(N)c(C(=O)NC2CCCCC2)s1,-3.9,4.9,9.0,20.9,21.4,14.1,.
Cc1[nH]n(-c2ccccc2)c(=O)c1/C=C1\C=NN=C1c1ccccc1,0.3,22.4,2.9,61.8*,25.9,7.4,55.1*
COc1ccc(C(=O)CSc2ccc(-c3ccccc3)nn2)cc1,-10.4,7.2,-5.8,21.2,-14.6,31.5,.
CC(C)NC(=O)NC(=O)COc1c(F)c(F)cc(F)c1F,-14.5,12.0,-2.5,21.5,19.9,-16.3,.
COc1ccc(NC(=O)CCN(c2ccc(OC)cc2)S(=O)(=O)c2ccc(C)c(C)c2)cc1,.,.,-5.9,.,.,.,.
CCN(CC1CCCO1)C(=O)c1cc(COc2ccccc2SC)on1 (stereo not given),-8.1,-5.3,-2.6,30.0,11.7,9.9,.
O=C1CS(=O)(=O)N(Cc2ccc(F)cc2)c2ccccc21,.,25.2,-2.5,52.8*,29.5,.,47.0*
COc1cc2ccccc2cc1C(=O)Nc1ccc(C)cc1,-2.4,-0.1,1.8,59.0*,-3.8,40.7,64.2*
Cc1c(C(=O)NCCCN2CCCC2=O)oc2ccc(S(=O)(=O)N3CCOCC3)cc12,.,-5.1,-27.9,9.8,1.8,14.8,.
Cc1cc(O)ccc1Nc1nc(-c2cccs2)cs1,26.7,35.5,19.2,30.1,33.9,25.0,.
Cc1cc(C)n(CCC(=O)N/N=C/c2c(O)ccc3ccccc23)n1,2.6,19.5,-12.3,54.3*,-4.3,0.5,51.0*
COc1cc(C)c(S(=O)(=O)N2CCOCC2)cc1C,-0.9,5.2,21.0,4.7,-6.3,43.1,.
O=c1[nH]c(CSc2ncn[nH]2)nc2ccccc12,-6.4,-23.1,11.2,2.4,-7.4,10.4,.
CNC(=O)COc1coc(CN2CCN(c3ccc(F)cc3)CC2)cc1=O,-0.3,7.3,9.7,1.8,-9.2,7.5,.
Cc1c2cnn(-c3ccccc3)c(=O)c2c(C)n1CCCC(=O)NCCN1CCN(C)CC1,-2.3,6.1,11.8,18.3,-8.3,-1.2,.
Cc1ccc(-c2ccc(C3C(C#N)=C(N)Oc4n[nH]c(C)c43)o2)cc1 (stereo not given),1.0,14.1,-8.4,59.8*,25.5,4.6,46.2*
COc1ccc(C2CC(=O)Oc3cc4c(cc32)OCO4)cc1 (stereo not given),.,6.0,5.6,61.1*,13.8,.,49.0*
Oc1ccccc1-c1cc(-c2ccccc2)n[nH]1,.,18.3,37.5,71.5*,-8.9,36.2,60.0*
CN(C)c1nc(N)c([N+](=O)[O-])c(N2CCCCCC2)n1,-4.9,8.5,-19.2,54.3*,33.1,20.6,39.0*
CCc1c(C)sc2nc(C(C)C)nc(SCC(=O)N3CCc4ccccc4C3)c12,62.5*,23.9,.,50.6*,19.2,8.5,41.0*
SMILES,SKKanGAS inh,TIM10 inh,PfHsp90 set2,tim23-1 inh,tim10-1 inh,NLRP3 yeast inh,tim23-1 conf
CCOc1ccc(N2C(=O)C(=O)/C(=C(/O)c3ccccc3)C2c2ccccc2[N+](=O)[O-])cc1 (stereo not given),9.4,14.1,7.3,3.1,14.2,10.3,.
Cc1c(O)cc2c(c1O)C(=O)CC(c1ccccc1)O2 (stereo not given),2.8,30.7,27.9,50.8*,38.2,0.1,47.7*
CC1CCN(C(=O)COC(=O)c2ccc3c(c2)C(=O)N(Cc2ccco2)C3=O)CC1,.,17.3,.,37.9,29.3,-6.8,.
O=C1CN(c2ccc(F)cc2)C(=S)N1c1ccccc1,-3.5,6.7,-11.5,56.9*,25.9,19.8,-15.5
NNc1nc(-c2ccccc2)nc2sc3c(c12)CCCC3,16.6,33.2,-10.3,41.6,28.0,43.4,.
CNC(=O)CSc1nnc(C2CC2)n1-c1ccccc1,-3.1,-3.8,-13.0,2.9,4.2,6.7,.
COc1ccc(OC)c(N(C)S(=O)(=O)c2cc3c(cc2C)NC(=O)CO3)c1,3.3,-11.4,-19.5,-4.1,-16.5,16.5,.
Cn1c(SCC(=O)NCc2cccs2)nnc1-c1ccc(O)cc1,-8.1,12.5,-10.1,-8.2,-3.3,5.3,.
CCN=C1S/C(=C\c2cn(C(C)=O)nc2-c2ccccc2)C(=O)N1CC,3.7,29.2,.,52.8*,27.7,6.5,48.0*
O=C(CSc1cccc[n+]1[O-])Nc1ccccc1Oc1ccccc1,6.7,32.3,-22.4,69.5*,37.0,-18.9,76.2*
O=C(Nc1ccccc1[N+](=O)[O-])C1COc2ccccc2O1 (stereo not given),6.5,7.0,-2.0,24.0,16.2,33.3,.
Oc1ccccc1/C=N/NC(=S)NC1CC2C=CC1C2 (stereo not given),91.5*,39.9,-45.8,68.9*,18.0,-8.5,46.0*
Cc1ccc(-n2nc(C)cc2Nc2ncc(Cl)cc2Cl)cc1,0.8,13.9,-3.6,30.5,32.9,28.0,.
COc1ccc(/C=c2\sc3nc(=O)c(C)nn3c2=O)c(OC)c1,-2.0,8.3,-1.1,52.8*,30.6,17.8,38.5*
Nc1c(Cl)cc(C2=NCCn3nc4cc(C(F)(F)F)ccc4c32)cc1Cl,27.2,2.3,2.0,21.6,4.7,16.8,.
COc1cc(OC)cc(-c2cc3ccc(OC)cc3cn2)c1,.,13.3,22.6,51.2*,25.7,27.3,54.5*
COc1ccc(C)cc1NC(=O)c1nn(-c2ccccc2)cc1OC,8.3,-6.5,-22.5,54.5*,0.3,32.8,67.8*
COc1ccc(C2CC(=O)Oc3cc(O)ccc32)cc1 (stereo not given),.,7.3,-16.9,56.7*,2.2,.,45.5*
O=C(CCc1ccccc1)NC(=S)Nc1cccc(C(=O)O)c1,21.0,-3.7,-16.9,0.5,-1.3,16.0,.
O=c1[nH]c(SCc2ccccc2[N+](=O)[O-])nc2nc[nH]c12,-3.7,1.6,11.8,14.0,0.3,-6.5,.
CCCn1c(SCC(=O)N2CCN(S(=O)(=O)c3ccc(Cl)cc3)CC2)n[nH]c1=O,3.0,2.0,-12.8,57.9*,5.9,-5.7,0.0
O=C(c1ccc2nc[nH]c2c1)N1CCN(c2cccc(C(F)(F)F)c2)CC1,-8.1,28.3,9.1,33.6,37.1,-11.2,.
